Source: PubChem BioAssay AID612 (The Scripps Research Institute Molecular Screening Center, 2007)
About 420 (0.68%) of roughly 62,000 compounds were called active. The sample holds actives, similar compounds and a random draw of the others, so the mix is not that of the screen.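 How the source made its calls: active means inhibition above the mean of all tested compounds plus 3 SD (cut at about 43% in these data); inactive means the rest.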

What follows are compounds tested against 5-hydroxytryptamine receptor 1A (Homo sapiens) (UniProt P08908) (assay: human 5-HT1a receptor antagonists, primary screen, cell-based, CHO, Ga15 NFAT-bla reporter (AID 612;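 further: receptor stimulated by 5-CT agonist at 100 nM near EC80; beta-lactamase reporter measured by ratiometric fluorescence of a cleavable substrate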)). Conditions: CHO 5-HT1a Ga15 NFAT-bla reporter, antagonist mode; at 10 µM; stronger effect = higher value.
Chain of 5-hydroxytryptamine receptor 1A (Homo sapiens) (P08908 whole entry, looked up): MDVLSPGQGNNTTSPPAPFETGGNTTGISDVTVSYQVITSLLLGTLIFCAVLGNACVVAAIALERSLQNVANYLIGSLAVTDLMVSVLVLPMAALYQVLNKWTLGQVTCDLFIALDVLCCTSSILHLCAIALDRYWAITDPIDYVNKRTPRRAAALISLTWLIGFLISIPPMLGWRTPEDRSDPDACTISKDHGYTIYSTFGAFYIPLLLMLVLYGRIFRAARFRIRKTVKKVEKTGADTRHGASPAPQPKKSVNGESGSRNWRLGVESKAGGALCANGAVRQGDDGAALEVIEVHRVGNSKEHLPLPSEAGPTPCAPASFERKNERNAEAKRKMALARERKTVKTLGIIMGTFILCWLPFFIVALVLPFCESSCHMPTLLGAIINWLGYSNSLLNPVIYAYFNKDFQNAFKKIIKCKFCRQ

inhibition, inactive:
CC1CCCC(C)N1CCCNC(=O)c1cc2c(=O)n(C)c3ccccc3c2n1C (centres undefined) 1.7%, O=S(=O)(c1ccc(Sc2nnc3ccccn23)nc1)N1CCOCC1 -7.8%, C=CCn1c(SCn2nnc3ccccc3c2=O)nnc1-c1ccc(Cl)cc1 -2.8%, Cc1cccc(NC(=O)c2ccccc2NC(=O)C(C)(C)C)n1 1.6%, Cn1c(C(=O)NCCc2ccsc2)cc2c(=O)n(C)c3ccccc3c21 -3.6%, CCOC(=O)N1CCC(Nc2c(NCCN3CCN(c4cccc(Cl)c4)CC3)c(=O)c2=O)CC1 1.9%, Cc1ccc(C(=O)NC2CCN(C(=O)N3CCOCC3)CC2)cc1 -11.8%, Cc1noc(C)c1S(=O)(=O)NCCc1ccc(S(N)(=O)=O)cc1 -7.6%, O=C(c1cc(-c2cccc(O)c2)on1)N1CCc2ccccc2C1 -4.3%, CC(C)NS(=O)(=O)c1ccc(CCC(=O)N2CCOCC2)cc1 -10.5%, O=S(=O)(NCc1ccccn1)c1ccc(F)cc1 -4.1%, COc1cc2c(cc1OC)C(c1ccc(C)o1)CC(=O)N2 (centres undefined) 30.2%, O=S(=O)(Nc1ccccc1N1CCOCC1)c1ccc(Cl)s1 4.3%, O=S(=O)(NCc1ccccc1Cl)c1cnc[nH]1 -4.7%, CN1C(=O)c2ccccc2C(C(=O)NCCCN2CCCC2)C1c1c[nH]c2ccccc12 (centres undefined) -6.4%, Cc1c(C(=O)NCCN2CCOCC2)sc2nc(-c3ccc(F)cc3)cn12 -8%, Cc1cc2c(=O)n(C)c(SCC(=O)c3cc4ccccc4o3)nc2s1 -6.7%, C/C(=N\O)C1(C)N(O)C(C)(C)C(c2ccc(Br)cc2)=[N+]1[O-] (centres undefined) -14.2%, O=C(CSc1nnc(-c2cnccn2)n1Cc1ccco1)c1ccc(Cl)c(Cl)c1 9.1%, Cc1cccc2nc(CNc3ccc(F)cc3)cn12 -11.2%, CCOC(=O)c1cnc(-n2nc(C)cc2C)nc1Nc1cccc(C(C)=O)c1 12.1%, CC1=C(C(=O)OC2CCCCC2)C(c2cccnc2)n2ncnc2N1 (centres undefined) -5%, O=C(CN1CCOCC1)Nc1c2c(nc3c1CCC3)CCC2 2.1%, Cc1ccc(-n2nc3c(c2NC(=O)c2ccc4c(c2)OCO4)CSC3)c(C)c1 9%, Cc1cc(C(=O)Nc2c(C)n(C)n(-c3ccccc3)c2=O)cs1 5.4%, Nc1nonc1-c1nc2ccccc2n1CCC(=O)O -21.2%, COc1ncnc2sc3c(c12)CCCC3 10.5%, O=C(CCc1ccccc1)Nc1cccc(-c2nnc(-c3ccco3)o2)c1 10%, CCCC(=O)Nc1c(O)c2ccccc2[nH]c1=O 0.3%, O=C(CCn1c(=O)[nH]c2ccccc2c1=O)NCCCN1CCN(c2cccc(Cl)c2)CC1 37.1%, CCN1CCN(Cc2nc3c(c(=O)n(C)c(=O)n3C)n2CC(=O)c2ccccc2)CC1 4.5%, COc1ccc2c(c1)CCc1c(C(=O)N3CCc4ccccc4C3)noc1-2 -3.2%, S=C1SCN(CCN2CCOCC2)CN1Cc1ccccc1 -2.1%, CCCc1nc(SCC(=O)Nc2ccccc2OC)c2c(=O)n(C)c(=O)n(C)c2n1 10.8%, Clc1ccc(C=NC23CN4CN(CN(C4)C2)C3)cc1 -6.9%, CCOC(=O)C1CCN(Cc2coc3ccc(Cl)cc3c2=O)CC1 5%, O=C(O)CC(Cn1cnnn1)c1ccccc1 (centres undefined) 0.4%, CCCC(=O)Nc1ccc(Cl)c(NC(=O)c2ccc(Br)o2)c1 -5.8%, COc1cc(C2C(C(=O)c3ccc(C)o3)=C(O)C(=O)N2CCc2ccccc2)ccc1O (centres undefined) -1.1%, Cc1cc(C)n(-c2ccc(Cl)c(C(=O)O)n2)n1 -12.6%, CC(c1cccnc1)N(CCN(C)C)C(=O)Nc1ccc(Cl)c(Cl)c1 (centres undefined) 3.9%, CC(C)CCNC(=O)CN(C(=O)Cn1nnc(-c2ccc(F)cc2)n1)C1CCCC1 9.5%, Cc1ccc2nc(NC(=O)C3CCN(S(=O)(=O)c4ccc5c(c4)oc(=O)n5C)CC3)sc2c1 1.8%, COc1ccc(NC(=O)c2cccc(NC(=O)c3ccco3)c2)c(OC)c1 5.2%, CC1CSc2nnc(CCc3ccccc3)n21 (centres undefined) 5.7%, CCOC(=O)CN1CC23C=CC(O2)C(C(=O)Nc2ccc(F)cc2)C3C1=O (centres undefined) -5.1%, CCOc1ccc(Cn2nnc(C(=O)NCc3ccccc3)c2N)cc1 10.3%, O=C(C1=C(O)C(=O)N(c2ncccn2)C1c1cccs1)c1ccco1 (centres undefined) 11.8%, COc1ccc2[nH]c3c(=O)n(Cc4ccco4)cnc3c2c1 6%, CCc1nnc(NC(=O)c2nc3nccc(C)n3n2)s1 -1.7%, Cc1ccc(C)c(NC(=O)C2CC(=O)N(C(C)C)C2)c1 (centres undefined) -1.5%, CS(=O)(=O)c1ccc2nc(NC(=O)C3C4C=CC(C4)C3C(=O)O)sc2c1 (centres undefined) -0.7%, COc1ccccc1C(=O)Oc1ccc(N2C(=O)CCC2=O)cc1 -3.5%, O=C(NCCN1CCOCC1)c1ccc2c(c1)ncn2C1CCCC1 -8%, COCCNC(=O)Cn1cc2c(n1)CCCCC2 -1.6%, CCOc1ccc(N(CC(=O)NCc2ccc(OC)cc2)S(=O)(=O)c2c(C)noc2C)cc1 3.7%, CCOc1ccc2[nH]c(=O)c(C(c3nnnn3CCOC)N3CCOCC3)cc2c1 (centres undefined) -1.9%, COc1ccccc1-n1cnc2cc(NS(=O)(=O)c3ccccc3)ccc21 26.7%, COc1ccc(OC)c(S(=O)(=O)N(C)CC(=O)N2CCN(c3ccccc3)CC2)c1 -11.1%, O=C(CN1CCOCC1)Nc1c(-c2ccccc2)c2cc(Br)ccc2[nH]c1=O -10.8%, c1csc(-c2cn3c(n2)SCC3)c1 5.5%, CCOCCCN1C(=O)CN(C2CCCCC2)C(=O)C1c1ccc(OCC)c(OC)c1 (centres undefined) 4.5%, O=c1cc(CSc2ccc(Cl)cc2)nc(N2CCOCC2)[nH]1 -13.7%, CC1CCN(c2oc(-c3ccccc3F)nc2C#N)CC1 13.1%, CCCC(=O)NC(C)C(c1cccs1)N1CCN(c2ccccc2)CC1 (centres undefined) 16.9%, Cc1oc2nc(SCC(=O)NCc3cccnc3)nc(N)c2c1C 5.1%, COc1ccc(CNC(=O)C2CCN(S(=O)(=O)N3CCOCC3)CC2)cc1 5.7%, O=C(Nc1ccc(-c2nnc(-c3ccccc3)o2)cc1)c1ccc(Br)o1 -16.4%, O=C(Nc1nnc(-c2ccc(Cl)cc2)o1)c1ccccc1Br 8.9%, COc1ccc(C(=O)N2CCC(C(=O)Nc3cccc(C)c3)CC2)cc1OC -2.1%, COC(=O)c1ccc(CSc2nncn2C)cc1 -0.1%, CC(=O)C1C(c2cccc(Oc3ccccc3)c2)NC(=O)NC1(O)C(F)(F)F (centres undefined) -16.2%, COCCOC(=O)C1=C(C)NC(=O)CC1c1cc2c(cc1Br)OCO2 (centres undefined) 3.2%, CCOC(=O)c1ccc(N2C(=O)CC(N3CC(C)OC(C)C3)C2=O)cc1 (centres undefined) 14%, COc1ccccc1NC(=O)CSc1nc2sc(C)c(C)c2c(=O)n1Cc1ccco1 19.2%, Cc1cc(C(=O)OCC(=O)c2c(N)n(C)c(=O)n(C)c2=O)c(C)o1 -7.9%, Cc1cnc(NC(=O)CSc2nnc(-c3ccc(Cl)cc3Cl)n2N)s1 -1.4%, O=C1c2cccnc2C(=O)N1Cc1cccs1 -0.8%, CN=C1SC(C(=O)O)CC(=O)N1C (centres undefined) 3.6%, CN1C(=O)CC(N2CCN(c3ccccn3)CC2)C1=O (centres undefined) -2.2%, Cc1ccc(-c2noc(CN3CCN(Cc4ccccc4)CC3)n2)cc1 -3.3%, CCOC(=O)C1CCCN(C(=O)CN(c2ccc(OC)cc2)S(=O)(=O)c2c(C)noc2C)C1 (centres undefined) -9.3%, Cc1noc(C)c1S(=O)(=O)N1CCCC(C(=O)Nc2nccs2)C1 (centres undefined) -3.8%, CN(C)/C=C1\C=C(c2ccccc2)OC1=O -8.2%, O=C(CSc1nnc(Cn2cnc3ccccc32)o1)c1ccccc1 -8.1%, CCOc1ccccc1C1NC(=O)NC(C)=C1C(=O)OCc1ccco1 (centres undefined) -4.6%, COc1ccc(CCN(C)C(=O)C2CCCN(Cc3ccc(OC)c(OC)c3)C2)cc1OC (centres undefined) 14.7%, COc1ccccc1-c1nc(C(F)(F)F)c(OC)o1 3.7%, Fc1ccc2nc(Nc3nc4c(s3)CCCC4)sc2c1 16.8%, O=C(NCc1ccc2c(c1)OCO2)C1CCCN(S(=O)(=O)c2cccs2)C1 (centres undefined) -2.9%, O=C(Nn1cc(C(=O)N2CCN(c3ccccc3F)CC2)c2ccccc2c1=O)c1cnccn1 0.3%

inhibition, active:
CCCOc1ccccc1C1CC(=O)Nc2cc3c(cc21)OCO3 (centres undefined) 54.2%, COc1ccccc1-n1nnnc1S(=O)(=O)Cc1ccc(Cl)cc1 82.7%, Cn1c(C(=O)NCCCN2CCN(c3cccc(Cl)c3)CC2)cc2c(=O)n(C)c3ccccc3c21 47.4%, COc1ccc(-c2cc(C(F)(F)F)nc(S(C)(=O)=O)n2)cc1OC 78.1%, CCOc1cc(C(=O)N2CCc3cc(OC)c(OC)cc3C2)ccc1OC(F)F 60.5%, Nc1ccc(-c2nnc(-c3ccc(-c4ccccc4)cc3)o2)cc1 62.6%, CCOC(=O)CSc1nc2c(sc(=S)n2CCc2ccccc2)c(=O)n1Cc1ccco1 58.2%, CCn1c(=O)cc(OCC(=O)NCCCN2CCN(c3cccc(Cl)c3)CC2)c2ccccc21 50.4%
